Results filed as inconclusive are left out. The source made the active and inactive calls. Unless noted, calls come from the whole dose curve; as a rule, active = well fitted curve in the direction sought with a large enough effect; inconclusive = small, poorly fitted or top-dose-only effect, or another doubt; inactive = no such curve, though single readings can be large; an effect the other way counts as inactive or inconclusive.
Columns and labels:
[1] = qHTS profiling of the MIPE4 collection as inhibitors of Plasmodium falciparum (3D7) proliferation (AID 743344; call rule not given here;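 note: scaled between DMSO vehicle wells and 0.29 µM artemisinin as full inhibition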); details: P. falciparum 3D7 in erythrocytes, SYBR Green DNA fluorescence, 72 h; at 28.5 µM unless noted
In short: (§1)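 Parasite DNA was quantified by SYBR Green I fluorescence (ex 485, em 535 nm) after overnight lysis in saponin/Triton buffer at room temperature. Cultures at 0.3% parasitemia and 2.5% hematocrit were first exposed to compound for 72 h at 37 C; signals were normalised to artemisinin (0.29 uM) and vehicle wells.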

[2] = qHTS profiling of the MIPE4 collection as inhibitors of Plasmodium falciparum (DD2) proliferation (AID 743345; call rule not given here); details: P. falciparum Dd2 in erythrocytes, SYBR Green DNA, 72 h; at 28.5 µM unless noted
In short: as §1

[3] = qHTS profiling of the MIPE4 collection as inhibitors of Plasmodium falciparum (DD2) proliferation (Rep 2) (AID 743346; call rule not given here); details: P. falciparum Dd2 in erythrocytes, SYBR Green DNA, 72 h; at 28.5 µM unless noted
In short: as §1

[4] = qHTS profiling of the MIPE4 collection as inhibitors of Plasmodium falciparum (HB3) proliferation (AID 743347; call rule not given here;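 note: plate controls were DMSO vehicle wells for no effect and artemisinin wells for full effect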); details: P. falciparum HB3 in erythrocytes, SYBR Green DNA, 72 h; at 28.5 µM unless noted
In short: as §1

[5] = High-throughput drug toxicity screening in the BPDCN cell line Gen2.2 (AID 1224824; call rule not given here;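 note: cells exposed to compounds for 48 h before reading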); details: Gen2.2 BPDCN cells; at 45.8 µM (top of the series) unless noted
In short: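 Readout is ATP luminescence from Gen2.2 cells after two days of drug exposure in serum-containing medium at 37 °C. Values express percent activity, with vehicle defining full signal and 9.2 uM bortezomib defining zero.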

[6] = High-throughput drug toxicity screening in the BPDCN cell line Cal-1 (AID 1224825; call rule not given here); details: Cal-1 BPDCN cell viability, qHTS; at 45.8 µM (top of the series) unless noted
In short: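 CellTiter-Glo luminescence after 48 h compound exposure; percent activity scaled with DMSO as 100% and bortezomib (9.2 uM final) as 0%. Cal-1 cells seeded at 500/well in RPMI, 10% FBS, no phenol red.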

[7] = qHTS assay for measurement of the activity of small molecule inhibitors on Zika virus induced Caspase-3 activity in human iPSC derived neural progenitor cells (hNPCs) (AID 1224857); note: % of control where 0% means no effect; nearly all actives have a fitted effect of over 65% in size
In short: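 Human iPSC-derived neural progenitor cells pretreated 1 hr with compounds, then infected with Zika virus (2 FFU/cell) for 6 hours at 37 C. Caspase-3/7 measured by Caspase-Glo luminescence; % inhibition calculated from induction scaled to uninfected (0%) and infected (100%) wells.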

[8] = qHTS assay for measurement of the activity of small molecule inhibitors on Zika virus induced Caspase-3 activity in human astrocytoma cells (AID 1224859);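 note: plate controls were ZIKV-infected untreated cells for no effect and uninfected cells for full effect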
In short: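 SNB-19 astrocytoma cells, 250/well, pretreated 1 h with compounds, then Zika virus at 2 FFU/cell for 6 h at 37 C; Caspase-Glo 3/7 luminescence after 30 min; percent inhibition normalised to uninfected and infected controls.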

[9] = qHTS Screen of the MIPE 4.0 Collection Against Ewings Sarcoma (RDES) (AID 1259252); note: nearly all actives have a fitted effect of over 35% in size; note: potency is the fitted concentration of half-maximal effect
In short: (§2)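 Dose series incubated 48 h with cells in RPMI plus 5% FBS, glutamine and penicillin/streptomycin; cell viability then quantified via CellTiter-Glo.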

[10] = qHTS Screen of the MIPE 4.0 Collection Against Ewings Sarcoma (TC71) (AID 1259253); note: nearly all actives have a fitted effect of over 40% in size; note: potency is the fitted concentration of half-maximal effect
In short: as §2

[11] = qHTS Screen of the MIPE 4.0 Collection Against Ewings Sarcoma (EW8) (AID 1259255); note: nearly all actives have a fitted effect of over 35% in size; note: potency is the fitted concentration of half-maximal effect;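 for viability: 100% = DMSO-treated cells and 0% = medium-only wells without cells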
In short: as §2

[12] = qHTS Screen of the MIPE 4.0 Collection Against Ewings Sarcoma (TC32) (AID 1259256); note: nearly all actives have a fitted effect of over 45% in size; note: potency is the fitted concentration of half-maximal effect
In short: as §2

[13] = P-glycoprotein substrates identified in KB-8-5-11 adenocarcinoma cell line, qHTS therapeutic library screen (AID 1346987); note: nearly all actives have a fitted effect of over 65% in size; note: potency is the fitted concentration of half-maximal effect
In short: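 In this qHTS, P-gp-rich KB-8-5-11 cells received library compounds across a concentration range. Viability was quantified by luminescence after 72 h at 37 degree C.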

[14] = qHTS profiling for inhibitors of Plasmodium falciparum (3D7) proliferation (AID 743322);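 note: infected erythrocytes exposed to compound for 72 h before lysis; 100% = DMSO vehicle wells and 0% = 0.29 µM artemisinin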; details: P. falciparum 3D7 proliferation; at 28.7 µM (top of the series)
In short: as §1

[15] = qHTS profiling for inhibitors of Plasmodium falciparum (DD2) proliferation (AID 743323; call rule not given here); details: lower = more inhibition; at 28.7 µM (top of the series)
In short: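 SYBR Green fluorescence (ex 485, em 535 nm) of lysed cultures gives parasite DNA content; wells normalized to artemisinin (0.29 uM) and DMSO controls. Infected red cells: 0.3% parasitemia, 2.5% hematocrit, 72 h, 37 C.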

[16] = qHTS profiling for inhibitors of Plasmodium falciparum (HB3) proliferation (AID 743324); details: Plasmodium falciparum HB3 blood-stage proliferation; at 28.7 µM (top of the series);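 note: 100% = DMSO vehicle wells and 0% = artemisinin-treated control wells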
In short: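 SYBR Green fluorescence (485 ex/535 em) of lysed cultures, incubated overnight at room temperature in the dark, quantifies parasite DNA. Infected erythrocytes at 0.3% parasitemia and 2.5% hematocrit were exposed 72 h; values normalized to DMSO and 0.29 uM artemisinin controls.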

| SMILES | parasite growth, % of DMSO control [1] [%] | parasite growth remaining, % of DMSO control (lower = more inhibition) [2] [%] | parasite growth, % of control (lower = inhibition) [3] [%] | growth, % of control [4] [%] | cell viability, % of control (lower = more cytotoxic) [5] [%] | viability (% of control) [6] [%] | Potency [7] | Potency [8] | Potency [9] | Potency [10] | Potency [11] | Potency [12] | Potency [13] | remaining parasite growth % (stronger effect = lower value) [14] [%] | activity, percent of control [15] [%] | remaining proliferation (% of control), lower = more inhibition [16] [%] |
| --- | --- | --- | --- | --- | --- | --- | --- | --- | --- | --- | --- | --- | --- | --- | --- | --- |
| O=c1ccn([C@@H]2O[C@H](CO)[C@H](O)[C@@H]2F)c(=O)[nH]1 | 187 | 100 | 107 | 645 | 191 | 119 | inactive | inactive | 3.72 µM (active) | 3.32 µM (active) | 26.4 µM (active) | 18.7 µM (active) | inactive |  |  |  |
| CN(N=O)C(=O)N[C@H]1C(O)OC(CO)[C@@H](O)[C@H]1O (stereo partly specified) | 81.6 | 93.8 |  | 68.3 | 97.4 | 96.8 | inactive | inactive | inactive | inactive | inactive | inactive | inactive |  |  |  |
| COc1ccnc2[nH]cc(C(=O)C(=O)N3CCN(C(=O)c4ccccc4)C[C@@H]3C)c12 | 81 | 98 |  | 99.1 | 172 | 119 | inactive | inactive | inactive | 2.64 µM (active) | inactive | 4.18 µM (active) | inactive |  |  |  |
| CC(=O)ON=C1C(c2c(O)[nH]c3cc(Br)ccc23)=Nc2ccccc21 | 2.37 | 6.76 | 6.05 | 2.46 | 129 | 17.5 | inactive | inactive | 2.96 µM (active) | 9.35 µM (active) | 7.43 µM (active) | 7.43 µM (active) |  |  |  |  |
| C=C(C)[C@@H]1CC[C@]2(C(=O)O)CC[C@]3(C)[C@H](CC[C@@H]4[C@@]5(C)CC[C@H](O)C(C)(C)[C@@H]5CC[C@]43C)[C@@H]12 |  | 20.6 |  |  | 61.6 | 85.4 | inactive | inactive | inactive | inactive | inactive | inactive | inactive |  |  |  |
| CC(=O)NCC(=O)N1[C@H]2CC[C@H]1c1cc(Nc3ncc(C(F)(F)F)c(NC4CCC4)n3)ccc12 | 8.18 |  |  | 6.85 | 2.71 | 2.93 | inactive | inactive | 5.26 µM (active) | 0.935 µM (active) | 0.0833 µM (active) | 0.209 µM (active) | 3.72 µM (active) |  |  |  |
| COc1cccc2c1C(=O)c1c(O)c3c(c(O)c1C2=O)C[C@@](O)(C(=O)CO)C[C@H]3O[C@H]1C[C@H](N)[C@H](O)[C@H](C)O1 | 3.34 |  | 5.25 | 1.64 | 6.45 | 4.57 | inactive | inactive | 0.187 µM (active) | 0.0743 µM (active) | 0.0264 µM (active) | inactive |  | -4.47 | -1.95 | 4.32 |
| O=C1NC(O)CCN1[C@@H]1O[C@H](CO)[C@H](O)[C@H]1O (stereo partly specified) | 98.9 |  | 109 | 59.2 | 105 | 115 | inactive | inactive | inactive | inactive | inactive | inactive | inactive |  |  |  |
